In PubChem BioAssay (Tox21):
Values joined by “and” are separate entries in the source; they are usually repeats but may differ in a detail not shown here. Equal entries are not always repeated. Inconclusive results are not listed. Some structures have more than one record in an assay (separate samples or runs), and their calls can disagree. Active and inactive are the calls of the source. Unless noted, the call rests on the fitted dose curve.

Experiments:
[1] = Nuclear factor erythroid 2-related factor 2/antioxidant responsive element (Nrf2/ARE) small molecule agonists: qHTS cell viability counter screen in human keratinocytes (AID 1919968; active means well fitted curve in the direction sought with a large enough effect in the repeat runs; an effect the other way counts as inactive or inconclusive; further: nearly all actives have a fitted effect of over 55% in size; further: potency means the concentration at half of the fitted maximal effect)
Procedure, shortened: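 KeratinoSens cells (HaCaT keratinocytes stably carrying an ARE-luciferase reporter) were seeded at 1,500 cells/well and rested 5 h at 37 C/5% CO2. They were then exposed to compounds in DMSO for 23 h. Viability was read by CellTiter-Fluor fluorescence after 1 h.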

[2] = Nuclear factor erythroid 2-related factor 2/antioxidant responsive element (Nrf2/ARE) small molecule agonists: luciferase reporter gene qHTS assay in human keratinocytes (AID 1919969); further: nearly all actives have a fitted effect of over 35% in size; further: potency means the concentration at half of the fitted maximal effect
[3] = molecular target: Gonadotropin-releasing hormone receptor (Homo sapiens) (UniProt P30968); assay: Human gonadotropin-releasing hormone receptor (GnRHR) small molecule agonists, calcium flux assay in GnRHR-HEK293 cells (AID 1920063); further: nearly all actives have a fitted effect of over 35% in size
Procedure, shortened: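 HEK293 cells stably expressing human GnRHR were plated 18 h at 37 °C, loaded with calcium dye 1 h at 37 °C, then given compound in agonist mode; fluorescence (Ex/Em 480/540) read kinetically for 3 min at 1 s intervals.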

[4] = molecular target: KiSS-1 receptor (Homo sapiens) (UniProt Q969F8); assay: Human kisspeptin (KISS1R) small molecule agonists, calcium flux assay in KISS1R-HEK293 cells (AID 1920064; active means well fitted curve in the direction sought with a large enough effect in the repeat runs; an effect the other way counts as inactive or inconclusive)
Procedure, shortened: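 HEK293 cells stably expressing human KISS1R were plated 18 h at 37 °C, loaded with calcium dye for 1 h at 37 °C, then given compound by pin tool. Fluorescence (Ex/Em 480/540) was read kinetically for 3 min.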

[5] = G protein-coupled receptor (GPCR) small molecule agonists, calcium flux assay: HEK293 wild type cell line counter screen (AID 1920065)
Procedure, shortened: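 Cells were plated and cultured 18 h at 37 C/5% CO2, then loaded with calcium dye for 1 h at 37 C. Compounds in DMSO were pin-transferred in agonist mode, and fluorescence (Ex/Em 480/540) was read kinetically for 3 min at 1 s intervals.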

[6] = p53 small molecule agonists, cell-based qHTS assay with human liver microsomes (AID 1963577);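 further: p53 response element beta-lactamase reporter cells with liver microsomes plus NADPH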
Procedure, shortened: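 HLM-supplemented p53RE-bla reporter assay: 16 h compound exposure at 37 C, microsomes and NADPH each 0.5 mg/mL final, read by fluorescence intensity.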

[7] = p53 small molecule agonists, cell-based qHTS assay with rat liver microsomes (AID 1963578)
Procedure, shortened: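 Quantitative HTS of the Tox21 10K library: p53RE-bla cells, rat liver microsomes plus NADPH at 0.5 mg/mL final each, 16 h at 37 C, beta-lactamase fluorescence detection.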

[8] = p53 small molecule agonists, cell-based qHTS assay with human liver microsomes: qHTS cell viability counter screen (AID 1963579); further: nearly all actives have a fitted effect of over 45% in size
Procedure, shortened: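 Viability of p53RE-bla cells is measured as CellTiter-Glo luminescence following a 16 h, 37 C incubation with compound, liver microsomes from human donors and NADPH.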

[9] = p53 small molecule agonists, cell-based qHTS assay with rat liver microsomes: qHTS cell viability counter screen (AID 1963580); further: nearly all actives have a fitted effect of over 45% in size; further: potency means the concentration at half of the fitted maximal effect
Procedure, shortened: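 In HCT-116 cells carrying a p53 response element-bla reporter, compounds were metabolically activated in situ by rat liver microsomes with NADPH over 16 h. Cell ATP content then served as the cytotoxicity measure.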

[10] = p53 small molecule agonists, cell-based qHTS assay: qHTS cell viability counter screen (AID 1963581); further: nearly all actives have a fitted effect of over 45% in size; further: potency means the concentration at half of the fitted maximal effect
Procedure, shortened: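 p53RE-bla HCT-116 cells were exposed to compounds for 16 h at 37 C; after the beta-lactamase FRET read in the same wells, CellTiter-Glo was added and luminescence (intracellular ATP) read after 30 min at room temperature.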

[11] = p53 small molecule agonists, cell-based qHTS assay (AID 1963582; active means well fitted activation curve with a large enough effect in the signal ratio in the repeat runs, not every such curve was filed as active; the % refers to the signal ratio)
Procedure, shortened: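 p53RE-bla beta-lactamase reporter cells rested 5 h at 37 C/5% CO2, then received compounds in DMSO by pin transfer and were incubated 16 h at 37 C. LiveBLAzer B/G FRET substrate was loaded for 2 h at room temperature before fluorescence reading.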

[12] = molecular target: Muscarinic acetylcholine receptor M1 (Homo sapiens) (UniProt P11229); assay: Cholinergic receptor muscarinic 1 (CHRM1) small molecule antagonists, cell-based qHTS assay (AID 1963588); further: nearly all actives have a fitted effect of over 40% in size
Procedure, shortened: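 CHRM1-CHO calcium-flux assay, antagonist mode. Cells were seeded 18 h, dye-loaded 1 h at 37 C and given compound for 5 min at RT, then acetylcholine was added at 50nM. FDSS fluorescence was read 3 min; 15 concentrations, three runs.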

[13] = molecular target: Muscarinic acetylcholine receptor M1 (Homo sapiens) (UniProt P11229); assay: Cholinergic receptor muscarinic 1 (CHRM1) small molecule agonists, cell-based qHTS assay (AID 1963589); further: nearly all actives have a fitted effect of over 35% in size
Procedure, shortened: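 CHO cells stably expressing human CHRM1, seeded 18 h at 37 C/5% CO2, dye-loaded 1 h at 37 C, then given compound in agonist mode; intracellular calcium fluorescence read kinetically at 1 s intervals. Fifteen concentrations, three independent runs.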

[14] = cAMP Responsive Elements (CRE) small molecule agonists, cell-based qHTS assay (AID 1963590)
Procedure, shortened: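 CRE-bla HEK 293T cells in DMEM with 10% dialyzed FBS, NEAA, pyruvate and 25 mM HEPES were plated 18 h at 37 C/5% CO2, then exposed to compounds in DMSO for 3 h before LiveBLAzer B/G FRET substrate addition.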

[15] = cAMP Responsive Elements (CRE) small molecule antagonists, cell-based qHTS assay (AID 1963591; active means well fitted inhibition curve with a large enough effect in the signal ratio in the repeat runs, not every such curve was filed as active; the % refers to the signal ratio)
Procedure, shortened: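 CRE-bla HEK293T cells were plated 18 h at 37 °C/5% CO2, pinned with compound in DMSO, then stimulated with NKH477 at 0.25 uM final for 3 h. LiveBLAzer B/G FRET substrate was added and plates incubated 2 h at room temperature.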

[16] = molecular target: Beta-2 adrenergic receptor (Homo sapiens) (UniProt P07550); assay: Adrenergic beta2 receptor (ADRB2) small molecule antagonists, cell-based qHTS assay (AID 1963592); further: series mostly up to about 92 µM; nearly all actives have a fitted effect of over 50% in size
Procedure, shortened: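 Cells (CHO, stable ADRB2 overexpression) incubated 18-20hr at 37C; compounds added from DMSO; agonist mix (1nM isoproterenol, 100uM IBMX, 25uM Ro-20-1724) added; 0.5hr RT; d2-cAMP and anti-cAMP-cryptate added; 1hr RT; 665/615 nm read.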

[17] = molecular target: Beta-2 adrenergic receptor (Homo sapiens) (UniProt P07550); assay: Adrenergic beta2 receptor (ADRB2) small molecule agonists, cell-based qHTS assay (AID 1963593);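 further: CHO cells stably overexpressing human ADRB2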
Procedure, shortened: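 CHO cells stably over-expressing ADRB2 were plated overnight at 37C, then dosed with compounds plus a stimulation mix containing 100uM IBMX and 25uM Ro-20-1724 for 0.5hr at room temperature. cAMP was measured by HTRF competition, 1hr.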

[18] = molecular target: D(2) dopamine receptor (Homo sapiens) (UniProt P14416); assay: Dopamine D2 receptor (DRD2) small molecule agonists, cell-based qHTS assay (AID 1963594); further: nearly all actives have a fitted effect of over 35% in size
Procedure, shortened: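 HEK293 cells stably expressing DRD2 were cultured 24 h at 37 C, then given Ro20-1724 (0.1 mM final) and compounds for 10 min at room temperature. NKH477 (200nM) was then added for 30 min. cAMP was read by HTRF.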

[19] = molecular target: D(2) dopamine receptor (Homo sapiens) (UniProt P14416); assay: Dopamine D2 receptor (DRD2) small molecule antagonists, cell-based qHTS assay (AID 1963595; active means well fitted inhibition curve with a large enough effect in the signal ratio in the repeat runs, with a control signal flat; the % refers to the signal ratio)
Procedure, shortened: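 Antagonism was scored as restored cAMP in HEK293-DRD2 cells. These cells were stimulated with 200 nM NKH477 and 12 nM quinpirole for 30 min at room temperature, in the presence of 0.1 mM Ro20-1724.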

[20] = molecular target: 5-hydroxytryptamine receptor 2A (Homo sapiens) (UniProt P28223); assay: 5-hydroxytryptamine receptor 2A (HTR2A) small molecule agonists, cell-based qHTS assay (AID 1963587); further: nearly all actives have a fitted effect of over 30% in size; further: potency means the concentration at half of the fitted maximal effect
Procedure, shortened: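 HTR2A-CHO cells, plated 18 h at 37 C/5% CO2, dye-loaded 1 h at 37 C; compounds in DMSO added by pin tool (agonist mode). Intracellular calcium flux read as kinetic fluorescence on FDSS over 2 min at 1 s intervals.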

Measured: Potency

Sequence of Gonadotropin-releasing hormone receptor (Homo sapiens) (P30968 whole entry, looked up): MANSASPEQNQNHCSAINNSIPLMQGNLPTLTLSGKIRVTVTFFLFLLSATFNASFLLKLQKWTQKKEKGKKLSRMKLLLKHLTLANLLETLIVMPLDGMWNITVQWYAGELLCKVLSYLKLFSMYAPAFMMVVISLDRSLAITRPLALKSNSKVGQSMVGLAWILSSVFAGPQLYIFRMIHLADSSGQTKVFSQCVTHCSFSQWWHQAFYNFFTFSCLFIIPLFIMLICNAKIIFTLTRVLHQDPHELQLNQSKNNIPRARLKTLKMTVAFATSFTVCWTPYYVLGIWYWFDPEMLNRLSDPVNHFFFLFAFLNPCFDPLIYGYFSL
Sequence of Beta-2 adrenergic receptor (Homo sapiens) (P07550 whole entry, looked up): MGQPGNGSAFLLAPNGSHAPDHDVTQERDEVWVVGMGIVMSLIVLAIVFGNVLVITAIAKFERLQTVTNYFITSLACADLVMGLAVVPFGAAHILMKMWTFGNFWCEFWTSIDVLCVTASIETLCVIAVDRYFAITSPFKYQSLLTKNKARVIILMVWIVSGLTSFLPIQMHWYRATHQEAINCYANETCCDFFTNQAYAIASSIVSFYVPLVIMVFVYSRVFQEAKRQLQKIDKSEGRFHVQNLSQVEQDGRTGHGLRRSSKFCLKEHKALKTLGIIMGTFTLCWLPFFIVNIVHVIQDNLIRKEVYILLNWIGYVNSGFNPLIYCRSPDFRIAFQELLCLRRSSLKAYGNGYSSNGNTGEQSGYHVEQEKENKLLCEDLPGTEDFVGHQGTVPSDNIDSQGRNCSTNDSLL
Sequence of 5-hydroxytryptamine receptor 2A (Homo sapiens) (P28223 whole entry, looked up): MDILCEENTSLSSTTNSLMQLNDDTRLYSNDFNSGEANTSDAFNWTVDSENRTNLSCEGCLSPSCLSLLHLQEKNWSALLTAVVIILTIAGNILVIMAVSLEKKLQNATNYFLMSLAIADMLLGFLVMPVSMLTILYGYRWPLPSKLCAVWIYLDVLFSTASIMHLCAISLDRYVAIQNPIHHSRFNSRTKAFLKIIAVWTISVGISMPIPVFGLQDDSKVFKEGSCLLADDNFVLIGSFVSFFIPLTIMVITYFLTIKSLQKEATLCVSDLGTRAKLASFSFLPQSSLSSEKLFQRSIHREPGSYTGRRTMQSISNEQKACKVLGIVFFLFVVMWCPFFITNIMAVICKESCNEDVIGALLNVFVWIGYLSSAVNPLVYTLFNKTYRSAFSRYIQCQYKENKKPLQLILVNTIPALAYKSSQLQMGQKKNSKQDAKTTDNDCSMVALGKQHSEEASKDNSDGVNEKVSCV
Sequence of KiSS-1 receptor (Homo sapiens) (Q969F8 whole entry, looked up): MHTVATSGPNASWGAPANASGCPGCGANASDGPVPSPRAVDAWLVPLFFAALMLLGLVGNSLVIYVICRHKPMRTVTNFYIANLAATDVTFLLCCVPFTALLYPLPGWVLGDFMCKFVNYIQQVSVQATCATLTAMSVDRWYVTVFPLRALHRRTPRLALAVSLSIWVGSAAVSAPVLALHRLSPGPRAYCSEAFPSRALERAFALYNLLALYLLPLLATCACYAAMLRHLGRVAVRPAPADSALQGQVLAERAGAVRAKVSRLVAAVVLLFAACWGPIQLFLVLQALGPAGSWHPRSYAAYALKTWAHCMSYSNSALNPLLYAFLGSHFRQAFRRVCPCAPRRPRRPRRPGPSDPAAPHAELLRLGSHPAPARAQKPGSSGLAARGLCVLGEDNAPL
Sequence of Muscarinic acetylcholine receptor M1 (Homo sapiens) (P11229 whole entry, looked up): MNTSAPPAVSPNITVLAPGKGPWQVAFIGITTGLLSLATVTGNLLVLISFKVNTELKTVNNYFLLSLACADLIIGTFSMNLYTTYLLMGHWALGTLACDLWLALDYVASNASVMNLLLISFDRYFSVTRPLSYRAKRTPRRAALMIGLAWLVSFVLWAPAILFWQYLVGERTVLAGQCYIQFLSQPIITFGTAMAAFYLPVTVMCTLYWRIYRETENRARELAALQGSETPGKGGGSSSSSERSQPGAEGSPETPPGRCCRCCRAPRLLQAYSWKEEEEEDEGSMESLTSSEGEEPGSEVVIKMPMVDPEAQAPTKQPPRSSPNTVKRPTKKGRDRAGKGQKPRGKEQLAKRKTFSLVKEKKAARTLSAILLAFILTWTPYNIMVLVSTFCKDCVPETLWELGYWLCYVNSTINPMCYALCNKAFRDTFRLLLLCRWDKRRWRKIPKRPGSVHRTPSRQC
Sequence of D(2) dopamine receptor (Homo sapiens) (P14416 whole entry, looked up): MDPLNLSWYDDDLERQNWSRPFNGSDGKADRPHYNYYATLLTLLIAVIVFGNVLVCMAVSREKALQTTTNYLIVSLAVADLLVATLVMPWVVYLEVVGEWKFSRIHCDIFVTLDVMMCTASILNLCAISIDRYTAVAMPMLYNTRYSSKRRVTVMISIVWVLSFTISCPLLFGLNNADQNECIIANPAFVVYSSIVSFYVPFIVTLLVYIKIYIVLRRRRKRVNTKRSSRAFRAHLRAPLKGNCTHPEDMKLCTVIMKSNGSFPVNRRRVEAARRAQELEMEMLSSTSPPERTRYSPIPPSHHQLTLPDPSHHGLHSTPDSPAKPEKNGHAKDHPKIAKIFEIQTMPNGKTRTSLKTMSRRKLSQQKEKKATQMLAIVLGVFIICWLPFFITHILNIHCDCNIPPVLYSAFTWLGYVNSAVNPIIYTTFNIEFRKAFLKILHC

CC/C=C(\C(=O)N[C@@H]1C(=O)N2C(C(=O)OCOC(=O)C(C)(C)C)=C(COC(N)=O)CS[C@H]12)c1csc(N)n1
inactive and 29.8 µM (active): [2]
inactive: [1] | [3] | [4] | [5] | [6] | [7] | [8] | [9] | [10] | [11] | [12] | [13] | [14] | [15] | [16] | [17] | [18] | [19]

OC[C@]1(O)OC[C@@H](O)[C@H](O)[C@@H]1O
inactive: [1] | [2] | [3] | [4] | [5] | [6] | [7] | [8] | [9] | [10] | [11] | [20] | [12] | [13] | [14] | [15] | [16] | [17] | [18] | [19]

O=C(/C=C/C=C/c1ccc2c(c1)OCO2)N1CCCCC1
inactive: [1] | [3] | [4] | [5] | [6] | [7] | [8] | [9] | [10] | [11] | [12] | [13] | [14] | [15] | [16] | [18] | [19]
inactive and 2.73 µM (active): [2]
6.18 µM (active) and inactive: [20]

CC(=O)Nc1ccc(CC(=O)O)cc1
inactive: [1] | [2] | [3] | [4] | [5] | [6] | [7] | [8] | [9] | [10] | [11] | [20] | [13] | [14] | [15] | [16] | [17] | [18] | [19]

C[Si](C)(C)O[Si](C)(C)C
inactive: [1] | [2] | [3] | [4] | [5] | [6] | [7] | [8] | [9] | [10] | [11] | [12] | [13] | [14] | [15] | [16] | [17] | [18] | [19]

CC(=O)OCCC(C)C
inactive: [1] | [2] | [3] | [4] | [5] | [6] | [7] | [8] | [9] | [10] | [11] | [20] | [12] | [14] | [15] | [16] | [17] | [18] | [19]

O=c1c(O)c(-c2ccc(O)cc2)oc2cc(O)cc(O)c12
17.2 µM (active) and inactive: [2]
inactive: [1] | [3] | [4] | [5] | [6] | [7] | [8] | [9] | [10] | [11] | [20] | [12] | [13] | [16] | [18] | [19]

COc1ccccc1O
inactive: [1] | [2] | [3] | [4] | [5] | [6] | [7] | [8] | [9] | [10] | [11] | [20] | [13] | [14] | [15] | [16] | [17] | [18]

O=C(OCc1ccccc1)c1ccccc1O
active: [2] 48.2 µM and 54.5 µM | [10] 45.8 µM
inactive: [1] | [3] | [4] | [5] | [6] | [7] | [8] | [9] | [11] | [20] | [12] | [14] | [15] | [16] | [17] | [18] | [19]

C=C(C)C(=O)O[C@H]1C[C@@H]2CC[C@@]1(C)C2(C)C
963 nM (active) and inactive: [2]
7.21 µM (active) and inactive: [9]
inactive: [3] | [4] | [5] | [6] | [7] | [8] | [10] | [11] | [12] | [13] | [15] | [16] | [17] | [18]
1.21 µM (active) and inactive: [1]

OCC1CCCO1 (stereo unspecified)
inactive: [1] | [2] | [3] | [4] | [5] | [6] | [7] | [8] | [9] | [10] | [11] | [20] | [13] | [14] | [15] | [16] | [18] | [19]

COc1cc(OC)c(C(=O)CCCN2CCCC2)c(OC)c1
inactive: [1] | [2] | [3] | [4] | [5] | [6] | [7] | [8] | [9] | [10] | [11] | [14] | [15] | [16] | [17] | [18] | [19]

C=CCc1ccc(O)c(OC)c1
inactive: [1] | [2] | [3] | [4] | [5] | [6] | [7] | [8] | [9] | [10] | [11] | [15] | [16] | [17] | [18]

CCCCCCCCCCCO
inactive: [1] | [2] | [3] | [4] | [5] | [6] | [7] | [8] | [9] | [10] | [11] | [20] | [13] | [14] | [15] | [16] | [18] | [19]

Nc1ccc(S(=O)(=O)Nc2nccs2)cc1
inactive: [1] | [2] | [3] | [4] | [5] | [6] | [7] | [8] | [9] | [10] | [11] | [14] | [15] | [16] | [17] | [18] | [19]
